Methyltransferases: Primary Screen for Target Class Profiling of Small Molecule Inhibitors of Methyltransferases. 3.9% of 25,000 active. purified enzyme, MTase-Glo SAH luminescence; stronger effect = lower value. calls only at 40 µM; call rule not given here
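Each enzyme was reacted with SAM and its substrate, with compounds tested once at 40 uM; SAH formed was read by MTase-Glo luminescence.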
Numbers without * were called inactive; i = inactive; + = active, no number; ! = repeats disagree. The sample as a whole holds a higher share of hits than the screen did. % is set by controls: 0 for no effect and ±100 for the full control effect.

SMILES	Methyltransferases
CN(C)CC1CCn2c(c(C3=C(c4cn(C)c5ccccc45)C(=O)NC3=O)c3ccccc32)C1 (stereo not drawn)	+!
CNC(=O)[C@H]1O[C@@H](n2cnc3c(NCc4ccc(N)c(I)c4)ncnc32)[C@H](O)[C@@H]1O	i
Cc1ccc2c(c1)c(-n1cccc1)c1n2CC(C)(C(=O)NC2CCCC2)N(Cc2cccs2)C1=O (stereo not drawn)	i
Cc1[nH]nc2ccc(-c3cncc(OC[C@@H](N)Cc4ccccc4)c3)cc12	+
N#Cc1ccc(COC[C@H]2O[C@@H](n3c(NCc4ccc(Cl)c(Cl)c4)nc4c(N)ncnc43)[C@H](O)[C@@H]2O)cc1	+
CN1CCOc2c(C(=O)NCc3cnn(C)c3)cc(-c3ccc([S+](C)(=O)[O-])cc3)cc21	i
Nc1nnc(-c2cccc(Cl)c2Cl)c(N)n1	i
CC(C)=CC/C=C(\C)[C@H]1CC[C@]2(C)[C@@H]1[C@H](O)C[C@@H]1[C@@]3(C)CC[C@H](O)C(C)(C)[C@@H]3[C@@H](O[C@@H]3O[C@H](CO)[C@@H](O)[C@H](O)[C@H]3O)C[C@]12C	i
COc1cccc([S+](=O)([O-])N2CCC23Cc2ccccc2NC3=O)c1 (stereo not drawn)	i
Cc1cc2[nH]c(=O)[nH]c2cc1S(=O)(=O)Nc1cccc(F)c1	i
CC1(C(=O)NC2CCCCCC2)Cn2c(cc3occc32)C(=O)N1C1CCCC1 (stereo not drawn)	i
O=C(NCc1cccc(Cl)c1)c1ccc2oc(-c3cccnc3)nc2c1	i
COc1ccccc1CCNC(=O)c1cc2n(n1)CC(C)(C(=O)NCc1ccc(C)cc1)N(C)C2=O (stereo not drawn)	i
CCC(C)NC(=O)c1ccc2c(=O)n(Cc3ccccc3)c3nn(Cc4cccc(F)c4)c(=O)n3c2c1 (stereo not drawn)	i
N[C@@H](Cc1cc(I)c(Oc2cc(I)c(O)c(I)c2)c(I)c1)C(=O)O	+
O=C(O)C1=CC(=C(c2ccc(O)c(C(=O)O)c2)c2ccc(O)c(C(=O)O)c2)C=CC1=O	+
CCCN1C(=O)c2cc(C(=O)NCc3ccccc3F)nn2CC1(C)C(=O)NC1CCCC1 (stereo not drawn)	i
Cc1ccc(CN2C(=O)c3cc4sccc4n3CC2(C)C(=O)NC2CCCC2)cc1 (stereo not drawn)	i
CSc1ccc(CCNC(=O)c2cc3n(n2)CCCN(Cc2ccc(Cl)cc2)C3=O)cc1	i
COc1cncc(Nc2cnc3ccc(-c4ccccc4OC)nn23)c1	i
CC(NC(=O)CCc1nnc2n(Cc3ccc(Cl)cc3)c(=O)c3ccccc3n12)c1ccccc1 (stereo not drawn)	i
COCc1nc(-c2ccc(OC3CN(C(=O)NCc4ccc(OC)cc4)C3)cc2)no1	i
COCCOc1ccc2c(c1)ncn2-c1ccc2cccc(N3CCC(N)CC3)c2n1	+
Cc1ccc(Cl)cc1NC(=O)Cn1nc2n(Cc3ccc(F)cc3)c(=O)c3ccccc3n2c1=O	i
COc1ccc(CCNC(=O)C(C)n2ccc3cc(S(=O)(=O)N4CCCC4)ccc32)c(OC)c1 (stereo not drawn)	i
SMILES	Methyltransferases
COc1cc2c(Nc3cc(F)c(Cl)c(Cl)c3)ncnc2cc1OCC1CCCN(C)CCC1	+
CC1(C)[C@@H](O)CC[C@]2(C)[C@H]3CC=C4[C@@H]5C[C@](C)(C(=O)O)CC[C@]5(C)CC[C@@]4(C)[C@]3(C)CC[C@@H]12	+
CCOC(=O)c1cc2n(n1)CC(C)(C(=O)NC1CCCC1)N(c1ccc(Cl)cc1C)C2=O (stereo not drawn)	i
COc1ccc(C(=O)CSc2nnc3n(C)c(=O)c4ccc(C(=O)NC5CCCCC5)cc4n23)cc1	i
O=C(O)COCCN1CCN(C(c2ccccc2)c2ccc(Cl)cc2)CC1 (stereo not drawn)	i
COc1cc2c(Oc3ccc(NC(=O)C4(C(=O)Nc5ccc(F)cc5)CC4)cc3F)ccnc2cc1OCCCN1CCOCC1	i
COc1ccc(C(=O)N2CC[C@H](c3nnc(-c4ccccc4)o3)C2)cc1	i
Cc1ccc(CNC(=O)c2cc3n(n2)CC(C)(C(=O)NC2CCCCCC2)N(C)C3=O)o1 (stereo not drawn)	i
O=C(CCn1ccc2cc(S(=O)(=O)N3CCCC3)ccc21)NCc1ccccn1	i
CCCN1C(=O)c2cc(C(=O)NC3CCCC3)nn2CC1(C)C(=O)NC1CCCC1 (stereo not drawn)	i
CN1C(=O)c2cc(C(=O)NCCCN3CCCC3)nn2CC1(C)C(=O)NC1CCCCCC1 (stereo not drawn)	i
CCc1ccccc1S(=O)(=O)NCCn1c(CCc2ccccc2)nc2ccccc21	i
CCC(C)NC(=O)c1ccc2c(=O)n(C)c3nnc(SCC(=O)Nc4cc(F)ccc4F)n3c2c1 (stereo not drawn)	i
CC(C)Cn1c(=O)c2ccccc2n2c(=O)n(CC(=O)NC3CCCCC3)nc12	i
CC(C)n1nc(-c2ccc(NC(=O)Nc3cccc(C(F)(F)F)c3)cc2)c2c(N)ncnc21	+
Cc1cccc(N2C(=O)c3cc(C(C)(C)C)nn3CC2(C)C(=O)NCc2ccccc2)c1C (stereo not drawn)	i
CCCN1C(=O)c2c(C(=O)NCCc3cccc(C)c3)ncn2CC1(C)C(=O)NC1CCCC1 (stereo not drawn)	i
Cc1ccc(Cn2c(=O)c3ccc(C(=O)NC(C)C)cc3n3c(=O)n(CC(=O)c4ccccc4)nc23)cc1	i
CC1(C)O[C@@]2(C)CC[C@@H]1C[C@@H]2OC1OC(CO)C(O)C(O)C1O (stereo partly drawn)	+
c1ccc(Nc2cc3c(cn2)NCCN(Cc2ccccn2)C3)cc1	i
CC1(C(=O)NC2CCCCCCC2)Cn2c(cc3sccc32)C(=O)N1C1CCCCCC1 (stereo not drawn)	i
Cc1ccccc1CNC(=O)C1(C)Cc2ccccc2C(=O)N1Cc1ccc(C(F)(F)F)cc1 (stereo not drawn)	i
COC(=O)[C@H](Cc1ccc([N+](=O)[O-])cc1)NC(=O)c1cccc2ccccc12	i
COc1cccc(NC(=O)CCc2nnc3n(Cc4ccc(F)cc4)c(=O)c4ccccc4n23)c1	i
Cc1cccc(Cn2nc3n(CC(C)C)c(=O)c4ccccc4n3c2=O)c1	i
SMILES	Methyltransferases
Cn1c(=O)c2ccc(C(=O)NC3CCCC3)cc2n2c(=O)n(Cc3ccc(F)cc3)nc12	i
CCOC(=O)c1cc2n(n1)CC(C)(C(=O)NCc1ccccc1)N(Cc1cccc(OC)c1)C2=O (stereo not drawn)	i
CCCn1c(=O)c2ccc(C(=O)NC3CCCC3)cc2n2c(=O)n(Cc3ccccc3Cl)nc12	i
CC1(C(=O)NC2CCCCC2)Cn2c(cc3sccc32)C(=O)N1Cc1ccc(Cl)cc1 (stereo not drawn)	i
CC1CCCC(NC(=O)C2(C)Cn3c(ccc3-c3ccco3)C(=O)N2Cc2ccc(F)cc2)C1C (stereo not drawn)	i
COc1cc(Nc2nc3c(s2)CCCC3c2ccccc2)ccc1-n1cnc(C)c1 (stereo not drawn)	i
Cc1ccc(-c2nnc3n(Cc4ccccc4)c(=O)c4ccccc4n23)cc1	i
CCOc1ccc(CCNC(=O)c2cc3n(n2)CC(C)(C(=O)NC2CCCC2)N(CC)C3=O)cc1 (stereo not drawn)	i
Cc1ccccc1CCNC(=O)CCn1ccc2cc(S(=O)(=O)N3CCCCC3)ccc21	i
CCCn1c(=O)c2ccc(C(=O)NC(C)C)cc2n2c(=O)n(CC(=O)c3ccc(Cl)cc3)nc12	i
COc1ccc(NC(=O)Cn2nc3n(Cc4ccc(C)cc4)c(=O)c4ccccc4n3c2=O)cc1	i
